“And” between values parts separate entries of the source, which are not always exact repeats. Equal entries are not always repeated. Inconclusive results are not listed. Where a structure was tested more than once in an assay, its records may differ in their call. The source made the active and inactive calls. Unless noted, calls follow the shape of the dose curve; as a rule, active = well fitted curve in the direction sought with a large enough effect in the repeat runs; inconclusive = weak or mixed curves; inactive = no such curve, though single readings can be large; an effect the other way counts as inactive or inconclusive.

Drawing on PubChem BioAssay (Tox21), this text covers Potency for 32 compounds.

Assay [1] is described as follows: qHTS assay to identify aromatase inhibitors - cell viability counter screen (AID 743084).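 Also: cells stimulated with testosterone during compound exposure; nearly all actives have a fitted effect of over 55% in size.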 Also: potency is read from the fitted curve at half-maximal effect.
Assay [2] deals with Aryl hydrocarbon receptor (Homo sapiens) (UniProt P35869). In words: qHTS assay to identify small molecule that activate the aryl hydrocarbon receptor (AhR) signaling pathway (AID 743085). Also: nearly all actives have a fitted effect of over 15% in size. Also: potency is read from the fitted curve at half-maximal effect.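 As to activation: HG2L7.5c1 human HepG2 liver cells with stably integrated DRE-driven firefly reporter; series mostly up to about 70 µM.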 The gist of the method:
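A multiplexed format paired cell viability (CellTiter-Fluor fluorescence) with AhR-dependent luciferase output (ONE-Glo luminescence) in the same wells of HepG2 DRE-luc cells after 24 h compound exposure at 37C.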
On the technique in general: In qHTS, concentration-response curves come from the screen itself.

The nature of assay [3]: qHTS assay to identify small molecule that activate the aryl hydrocarbon receptor (AhR) signaling pathway - cell viability counter screen (AID 743086). Also: nearly all actives have a fitted effect of over 45% in size. Also: potency is read from the fitted curve at half-maximal effect. The gist of the method:
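HepG2-AhR-luc (HG2L7.5c1) cells, 4000/well, treated 24 h at 37 C with compound; viability measured as CellTiter-Fluor fluorescence after 30 min in the same wells as the luciferase read.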

A short description of assay [4]: qHTS assay to identify small molecule antagonists of the peroxisome proliferator-activated receptor gamma (PPARg) signaling pathway - cell viability counter screen (AID 743194). Also: nearly all actives have a fitted effect of over 55% in size. Also: potency is read from the fitted curve at half-maximal effect. The settings on record: Potency: co-treated with 50 nM rosiglitazone unless noted. The gist of the method:
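Cytotoxicity counter screen in PPARg-bla HEK293H cells, same wells as reporter assay. Compounds plus 50 nM rosiglitazone (final) for 17 h at 37 C, then viability read by CellTiter-Glo luminescence.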

A short description of assay [5]: qHTS assay for small molecule agonists of the antioxidant response element (ARE) signaling pathway (AID 743202; active = well fitted activation curve with a large enough effect in the signal ratio in the repeat runs, not every such curve was filed as active; the % refers to the signal ratio; also: potency is read from the fitted curve at half-maximal effect). An outline of the steps: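 Agonist mode reporter screen: HepG2 cells with ARE-controlled beta-lactamase are incubated with test compounds for 16 h at 37 C, and beta-lactamase activity is measured as fluorescence of cleaved B/G FRET substrate.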
Assay [6] is described as follows: qHTS assay for small molecule agonists of the antioxidant response element (ARE) signaling pathway - cell viability counter screen (AID 743203; calls by dose curve; also: nearly all actives have a fitted effect of over 55% in size; also: potency is read from the fitted curve at half-maximal effect). The gist of the method:
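Compounds in DMSO were pinned onto ARE-bla HepG2 cells plated 5 hrs earlier at 2,000 cells/well. Sixteen hours later at 37C/5% CO2, CellTiter-Glo was added and luminescence measured after 30 min at room temperature.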

Assay [7] in a line: qHTS assay for small molecule activators of the heat shock response signaling pathway - cell viability counter screen (AID 743209). Also: nearly all actives have a fitted effect of over 50% in size. Also: potency is read from the fitted curve at half-maximal effect. The gist of the method: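 Counter screen for cytotoxicity in HeLa HSE-bla reporter cells. Treatment was 5 h at 37 C; viability was detected by luminescent ATP assay (CellTiter-Glo) in the same wells as the beta-lactamase read.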
Assay [8] in a line: qHTS assay for small molecule activators of the heat shock response signaling pathway (AID 743210; active = well fitted activation curve with a large enough effect in the signal ratio in the repeat runs, with a control signal flat, not every such curve was filed as active; the % refers to the signal ratio; also: potency is read from the fitted curve at half-maximal effect;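 as to activation: HeLa cells with beta-lactamase reporter driven by heat shock elements; series mostly up to about 63 µM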). The gist of the method:
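Quantitative high-throughput format using an engineered HeLa line in which heat shock response elements drive beta-lactamase; after 5 h with compound, cells received a B/G FRET substrate and fluorescence was read.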

Assay [9] concerns the target Peroxisome proliferator-activated receptor gamma (Homo sapiens) (UniProt P37231). Briefly: qHTS assay to identify small molecule agonists of the peroxisome proliferator-activated receptor gamma (PPARg) signaling pathway (AID 743094; active = well fitted activation curve with a large enough effect in the signal ratio in the repeat runs, not every such curve was filed as active; the % refers to the signal ratio). An outline of the steps:
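Following 5 h plating at 37C, PPARg-bla HEK293H cells receive compound or DMSO for 17 h; fluorescence intensity is recorded after LiveBLAzer B/G loading for 1 h at room temperature.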

For assay [10] the target is unchanged. Briefly: qHTS assay to identify small molecule antagonists of the peroxisome proliferator-activated receptor gamma (PPARg) signaling pathway (AID 743191; calls by dose curve; also: series mostly up to about 63 µM; nearly all actives have a fitted effect of over 30% in size). The gist of the method:
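GeneBLAzer PPARg UAS-bla HEK293H cells, 5 h post-plating, exposed to compounds 17 h at 37C. LiveBLAzer B/G FRET substrate added for 1 h at room temperature; beta-lactamase reporter read by fluorescence intensity.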

Chain of Aryl hydrocarbon receptor (Homo sapiens) (P35869 whole entry, looked up): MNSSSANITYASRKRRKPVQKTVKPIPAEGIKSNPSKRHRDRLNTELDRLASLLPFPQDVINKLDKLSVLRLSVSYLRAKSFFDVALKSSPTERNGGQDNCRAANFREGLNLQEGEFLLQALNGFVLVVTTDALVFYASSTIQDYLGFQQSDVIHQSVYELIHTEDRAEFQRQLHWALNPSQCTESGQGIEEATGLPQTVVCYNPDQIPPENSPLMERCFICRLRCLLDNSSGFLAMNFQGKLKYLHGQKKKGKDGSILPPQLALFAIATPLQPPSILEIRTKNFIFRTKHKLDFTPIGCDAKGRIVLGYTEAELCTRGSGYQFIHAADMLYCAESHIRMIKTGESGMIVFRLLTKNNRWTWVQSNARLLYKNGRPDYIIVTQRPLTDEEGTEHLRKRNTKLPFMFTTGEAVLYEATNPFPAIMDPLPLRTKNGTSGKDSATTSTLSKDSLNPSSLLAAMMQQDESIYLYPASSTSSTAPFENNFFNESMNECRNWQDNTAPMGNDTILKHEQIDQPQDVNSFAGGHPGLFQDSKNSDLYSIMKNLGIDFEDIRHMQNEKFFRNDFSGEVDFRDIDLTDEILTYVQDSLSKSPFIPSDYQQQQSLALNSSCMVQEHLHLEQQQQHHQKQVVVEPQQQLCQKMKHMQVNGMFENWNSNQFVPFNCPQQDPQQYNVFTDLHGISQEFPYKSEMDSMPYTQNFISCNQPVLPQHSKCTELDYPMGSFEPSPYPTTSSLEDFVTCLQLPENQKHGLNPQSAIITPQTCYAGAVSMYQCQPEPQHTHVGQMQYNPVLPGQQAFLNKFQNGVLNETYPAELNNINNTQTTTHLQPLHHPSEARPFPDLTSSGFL
Chain of Peroxisome proliferator-activated receptor gamma (Homo sapiens) (P37231 whole entry, looked up): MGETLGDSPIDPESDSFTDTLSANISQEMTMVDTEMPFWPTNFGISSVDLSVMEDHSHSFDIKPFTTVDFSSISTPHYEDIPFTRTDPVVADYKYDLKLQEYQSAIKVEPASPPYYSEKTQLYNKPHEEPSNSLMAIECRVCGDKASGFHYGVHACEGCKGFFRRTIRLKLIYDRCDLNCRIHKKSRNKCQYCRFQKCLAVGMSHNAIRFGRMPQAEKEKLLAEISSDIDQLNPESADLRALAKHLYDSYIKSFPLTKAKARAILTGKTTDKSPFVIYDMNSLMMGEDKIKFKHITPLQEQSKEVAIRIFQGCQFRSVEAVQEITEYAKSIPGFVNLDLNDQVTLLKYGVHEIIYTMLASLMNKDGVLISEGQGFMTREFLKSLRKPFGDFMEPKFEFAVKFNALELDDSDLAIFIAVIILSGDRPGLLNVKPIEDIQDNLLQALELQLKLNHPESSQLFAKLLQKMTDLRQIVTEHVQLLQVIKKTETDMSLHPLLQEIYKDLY

In the case of `Nc1ccc(-c2ccccc2)cc1`, the Potency entry in [1], in assay [3], in assay [4], in assay [6], in assay [7] and in assay [8] was “inactive” throughout. Also, the Potency is 9.69 µM (active) in assay [2]; “inactive and 27.3 µM (active)” in assay [5].
Consider `CCC(C)c1ccc(O)cc1` (stereo not given), for which the Potency entry in assay [3], in [4], in assay [6], in assay [7] and in assay [8] was “inactive” in each case.
As for `CCCCCCCCC(=O)NCc1ccc(O)c(OC)c1`, the Potency entry in assay [1], in assay [3], in assay [9], in [10], in [4] and in [5] was “inactive” each time. Also, the Potency result in assay [6], in assay [7] and in assay [8] was “inactive” throughout.
Consider `Cc1ccc(N)c(N)c1`, for which the Potency entry in [3], in assay [4], in assay [6] and in assay [7] was “inactive” each time. Also, the Potency in assay [5] was 8.66 µM (active) and 10.9 µM (active).
For the compound `O=Cc1ccco1`, the Potency entry in assay [1], in assay [2], in [3], in assay [4], in assay [6] and in assay [7] was “inactive” each time. For the same compound, the Potency entry in assay [8] was “inactive”.
`CNC(=O)N(C)c1nnc(C(C)(C)C)s1`: the Potency result in assay [1], in [2], in assay [3], in assay [4], in assay [6] and in assay [7] was “inactive” in each case. Besides, the Potency result in assay [8] is “inactive”.
`C=C(C)[C@H]1Cc2c(ccc3c2O[C@@H]2COc4cc(OC)c(OC)cc4[C@@H]2C3=O)O1`: the Potency in assay [1] was 34.8 µM (active) and 34.4 µM (active); in assay [3], “inactive and 39.1 µM (active) and 21.7 µM (active)”; in assay [6] it was 15.6 µM (active) and 3.86 µM (active) and 3.76 µM (active). Moreover, the Potency entry in assay [2], in assay [4], in assay [7] and in assay [8] was “inactive” each time.
For `Cc1ccc2c(c1N)C(=O)c1ccccc1C2=O`, the Potency in [1] was 43.3 µM (active); in [2] it was 3.03 µM (active) and 4.33 µM (active); in assay [3] it was 27.3 µM (active). Moreover, the Potency result in assay [4], in [6], in assay [7] and in assay [8] was “inactive” each time.
In the case of `CCOc1cc(C=O)ccc1O`, the Potency result in assay [3], in assay [4], in assay [6], in assay [7] and in assay [8] was “inactive” in each case.
Turning to `CCCCOCCOP(=O)(OCCOCCCC)OCCOCCCC`, the Potency entry in assay [1], in [3], in assay [4], in [6], in [7] and in assay [8] was “inactive” each time.
Take `C=CC(=O)OCCO`: the Potency result in assay [3], in [4], in assay [6], in [7] and in assay [8] was “inactive” each time.
On to `Oc1cc(Cl)ccc1Oc1ccc(Cl)cc1Cl`, for which the Potency result is “inactive and 22.2 µM (active)” in assay [1]; “inactive and 21 µM (active)” in assay [2]; 6.31 µM (active) in [4]; 27.9 µM (active) in assay [6]; 30.7 µM (active) and 29.8 µM (active) in [7].
Turning to `c1cc(OCC2CO2)ccc1Cc1ccc(OCC2CO2)cc1` (stereo not given), the Potency entry in [3], in assay [6] and in [7] was “inactive” each time. The Potency in assay [5] was 61.4 µM (active) and 61.1 µM (active).
Take `CCOC(=O)C(C)OC(=O)c1cc(Oc2ccc(C(F)(F)F)cc2Cl)ccc1[N+](=O)[O-]` (stereo not given): the Potency entry in assay [1], in assay [2], in assay [3], in assay [4], in [6] and in assay [7] was “inactive” throughout.
Consider `CCC(C)(c1ccc(O)cc1)c1ccc(O)cc1`, for which the Potency result in assay [1], in assay [2], in assay [3], in assay [4], in assay [6] and in [7] was “inactive” in each case.
For `CC(C)c1ccc(CO)cc1`, the Potency result in assay [1], in assay [3], in [4], in assay [5], in assay [6] and in assay [7] was “inactive” throughout. The Potency result in assay [8] is “inactive”.
Take `NC(=S)Nc1ccccc1`: the Potency entry in [1], in assay [2], in assay [3], in assay [4], in assay [6] and in assay [7] was “inactive” throughout. Besides, in assay [8], the Potency entry is “inactive”.
On to `C=CCc1ccc(OC)cc1`, for which the Potency result in [1], in assay [2], in [3], in [4], in assay [6] and in [7] was “inactive” each time. Also, the Potency result in assay [8] is “inactive”.
For `CCOC(=S)S`, the Potency entry in assay [2], in [3], in [4] and in [6] was “inactive” in each case. In addition, the figures for the Potency in assay [7] and in assay [8] were 17.4 µM (active) and 2.24 µM (active), respectively.
On to `C=CCc1ccc2c(c1)OCO2`, for which the Potency result in [1], in assay [3], in assay [4], in [5], in assay [6] and in assay [7] was “inactive” in each case. Also, the Potency entry in assay [8] is “inactive”.
Take `N[C@@H](Cc1ccc(N(CCCl)CCCl)cc1)C(=O)O`: the Potency result in assay [2], in assay [3], in assay [4], in assay [5], in [6] and in assay [7] was “inactive” throughout. For the same compound, the Potency entry in assay [8] was “inactive”.
As to `c1ccc(N=Nc2ccccc2)cc1`, the Potency entry in assay [1], in assay [2], in assay [3], in [4], in [6] and in assay [7] was “inactive” throughout. The Potency result in assay [8] was “inactive”.
`c1ccc(NNc2ccccc2)cc1`: the Potency entry in assay [3], in assay [4], in assay [5], in [6], in assay [7] and in assay [8] was “inactive” in each case.
`N#Cc1cc(Br)c(O)c(Br)c1`: the Potency entry in assay [1], in [3], in assay [9], in [4], in [6] and in assay [7] was “inactive” throughout. In addition, the Potency result in assay [8] is “inactive”.
Consider `C1=Cc2cccc3cccc1c23`, for which the Potency result in [1], in assay [3], in assay [9], in assay [10], in assay [4] and in assay [6] was “inactive” each time. For the same compound, the Potency result in assay [7] and in assay [8] was “inactive” in each case.
As to `N#CCCCl`, the Potency result in [3], in assay [4], in [5], in assay [6], in [7] and in [8] was “inactive” each time.
As for `Nc1ccc(-c2ccc(N)c(N)c2)cc1N`, the Potency in assay [1] was 54.3 µM (active) and inactive; in assay [2] it was 484 nM (active) and 3.06 µM (active). The Potency entry in assay [9], in assay [4], in assay [6] and in assay [7] was “inactive” each time.
`O=C(O)C(F)(F)C(F)(F)C(F)(F)C(F)(F)C(F)(F)C(F)(F)C(F)(F)F`: the Potency result in assay [1], in [2], in assay [3], in [4], in assay [6] and in assay [7] was “inactive” throughout.
As for `S=C1NCCN1`, the Potency result in assay [1], in assay [2], in [3], in assay [6], in assay [7] and in assay [8] was “inactive” in each case.
Regarding `NNC(=S)NN`, the Potency entry in assay [1], in [3], in assay [9], in assay [10], in assay [4] and in assay [5] was “inactive” in each case. Besides, the Potency result in assay [6] and in assay [7] was “inactive” each time. Also, the Potency in assay [8] is 1.79 µM (active) and 4.36 µM (active).
For the compound `Cc1cc(C)cc(C)c1`, the Potency result in assay [3], in assay [4], in assay [5], in assay [6], in assay [7] and in assay [8] was “inactive” in each case.
On to `CCc1cccc(CC)c1N(COC)C(=O)CCl`, for which the Potency entry in assay [2], in assay [3], in [6] and in assay [7] was “inactive” each time. Besides, the Potency in assay [5] was 4.19 µM (active) and 4.86 µM (active).
